Reference: PubChem BioAssay
For some of these results: Entries with a potency or affinity are not part of this list. Activity calls are given as the source filed them. Unless noted, how the calls were made is not given here.

How the values were obtained:
[1] = antimalarial activity against Dd2 strain (AID 2302;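 active means growth inhibition above 50% at the single 2 µM test dose, taken to imply half-maximal potency below 2 µM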;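 further: 0% = DMSO untreated growth and 100% = chloroquine plus artemisinin killed control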); conditions: P. falciparum Dd2 in RBCs, LDH growth readout, 72 h; at 2 µM; hits give high values
[2] = human hepatoma cell viability loss – ATP luminescence, cytotoxicity control for P. falciparum antimalarial project, primary screen (AID 2303;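 active means inhibition above 50%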;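 further: 0% = DMSO wells and 100% = digitonin-killed cells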); conditions: HepG2 viability, 24-48 h, at 10 µM, hits give high values
[3] = biological target: L-lactate dehydrogenase (Plasmodium falciparum (isolate CDC / Honduras)) (UniProt Q27743); test: PfLDH activity inhibition – cell lysate, 3D7 strain, counter-screen for P. falciparum growth inhibition project (AID 2304);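 further: 0% = vehicle and 100% = reference inhibitor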; conditions: P. falciparum 3D7 crude extract, LDH APAD/NBT absorbance; at 2 µM; hits give high values
Sequence of L-lactate dehydrogenase (Plasmodium falciparum (isolate CDC / Honduras)) (Q27743 whole entry, looked up): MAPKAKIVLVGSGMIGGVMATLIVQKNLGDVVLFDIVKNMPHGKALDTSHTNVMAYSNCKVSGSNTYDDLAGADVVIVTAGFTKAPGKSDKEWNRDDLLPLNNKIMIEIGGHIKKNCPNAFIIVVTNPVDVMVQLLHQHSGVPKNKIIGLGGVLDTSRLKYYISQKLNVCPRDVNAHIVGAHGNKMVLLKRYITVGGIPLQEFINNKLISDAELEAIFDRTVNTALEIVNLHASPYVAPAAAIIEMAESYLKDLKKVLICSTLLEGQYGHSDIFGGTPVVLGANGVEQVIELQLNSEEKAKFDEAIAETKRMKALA

[4] = inhibition of 3D7 malaria parasite growth – strain 3D7 (AID 2306);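 further: 0% = DMSO wells and 100% = chloroquine plus artemisinin control wells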; conditions: P. falciparum 3D7 erythrocytic growth, LDH absorbance, 72 h; at 2 µM; hits give high values
[5] = biological target: Calcium-dependent protein kinase 1 (Plasmodium falciparum (isolate 3D7)) (UniProt P62344); test: PfCDPK1 kinase inhibitors, biochemical, TCAMS library (AID 1159585; cut-off not given, nearly all actives have IC50 up to about 0.98 µM;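 further: inhibitors leave more ATP so luminescence rises with inhibition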); conditions: recombinant PfCDPK1, Kinase-Glo ATP depletion luminescence
Sequence of Calcium-dependent protein kinase 1 (Plasmodium falciparum (isolate 3D7)) (P62344 whole entry, looked up): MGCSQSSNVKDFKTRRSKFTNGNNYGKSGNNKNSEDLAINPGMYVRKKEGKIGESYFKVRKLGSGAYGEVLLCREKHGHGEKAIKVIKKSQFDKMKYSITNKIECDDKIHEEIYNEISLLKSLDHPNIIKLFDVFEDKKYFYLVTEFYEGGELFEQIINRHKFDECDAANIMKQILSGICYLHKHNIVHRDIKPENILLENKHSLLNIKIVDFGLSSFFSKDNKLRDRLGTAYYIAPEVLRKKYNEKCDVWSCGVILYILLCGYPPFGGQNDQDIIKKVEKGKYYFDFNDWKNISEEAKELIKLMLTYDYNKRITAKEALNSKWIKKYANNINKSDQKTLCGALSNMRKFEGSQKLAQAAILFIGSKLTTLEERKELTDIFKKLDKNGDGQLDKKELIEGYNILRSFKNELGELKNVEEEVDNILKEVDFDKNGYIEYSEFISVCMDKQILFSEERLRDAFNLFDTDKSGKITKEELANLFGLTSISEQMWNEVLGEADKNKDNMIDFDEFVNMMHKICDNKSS

[6] = biological target: Plasmodium falciparum protein kinase 6 (PK6, PF3D7_1337100) (UniProt Q8IDW1); test: PfPK6 kinase inhibitors, biochemical, TCAMS library (AID 1159586); conditions: recombinant PfPK6, Kinase-Glo ATP depletion luminescence
Sequence of Plasmodium falciparum protein kinase 6 (PK6, PF3D7_1337100) (Q8IDW1 1-305): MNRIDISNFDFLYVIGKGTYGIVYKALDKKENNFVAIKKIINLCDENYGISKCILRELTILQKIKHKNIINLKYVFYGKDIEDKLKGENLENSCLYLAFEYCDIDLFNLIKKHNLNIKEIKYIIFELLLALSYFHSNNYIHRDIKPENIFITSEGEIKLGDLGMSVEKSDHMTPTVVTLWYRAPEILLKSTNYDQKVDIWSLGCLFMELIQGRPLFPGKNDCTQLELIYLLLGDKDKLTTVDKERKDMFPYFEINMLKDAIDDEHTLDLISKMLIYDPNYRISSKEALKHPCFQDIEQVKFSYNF

[7] = biological target: Protein kinase 7 (PK7), Plasmodium falciparum 3D7 (PF3D7_0213400) (UniProt Q7YTF7); test: inhibition of Plasmodium PK7 catalytic activity – biochemical, TCAMS antimalarial set, Kinase-Glo luminescence (AID 1159587); conditions: recombinant PfPK7, Kinase-Glo ATP depletion luminescence
Sequence of Protein kinase 7 (PK7), Plasmodium falciparum 3D7 (PF3D7_0213400) (Q7YTF7 1-343): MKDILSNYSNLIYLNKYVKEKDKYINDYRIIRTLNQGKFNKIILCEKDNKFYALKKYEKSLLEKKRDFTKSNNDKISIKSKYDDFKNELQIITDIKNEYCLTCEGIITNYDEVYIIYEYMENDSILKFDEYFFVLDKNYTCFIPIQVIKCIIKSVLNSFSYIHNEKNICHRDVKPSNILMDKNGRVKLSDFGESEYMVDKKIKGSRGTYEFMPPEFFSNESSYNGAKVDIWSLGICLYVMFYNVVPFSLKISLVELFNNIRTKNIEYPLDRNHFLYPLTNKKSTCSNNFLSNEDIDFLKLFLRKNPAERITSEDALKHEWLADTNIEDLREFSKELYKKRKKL

[8] = biological target: Calcium-dependent protein kinase 4 (Plasmodium falciparum (isolate 3D7)) (UniProt Q8IBS5); test: PfCDPK4 kinase inhibitors, biochemical, TCAMS library (AID 1159588; cut-off not given, nearly all actives have IC50 up to about 0.91 µM); conditions: recombinant PfCDPK4, Kinase-Glo ATP depletion luminescence
Sequence of Calcium-dependent protein kinase 4 (Plasmodium falciparum (isolate 3D7)) (Q8IBS5 whole entry, looked up): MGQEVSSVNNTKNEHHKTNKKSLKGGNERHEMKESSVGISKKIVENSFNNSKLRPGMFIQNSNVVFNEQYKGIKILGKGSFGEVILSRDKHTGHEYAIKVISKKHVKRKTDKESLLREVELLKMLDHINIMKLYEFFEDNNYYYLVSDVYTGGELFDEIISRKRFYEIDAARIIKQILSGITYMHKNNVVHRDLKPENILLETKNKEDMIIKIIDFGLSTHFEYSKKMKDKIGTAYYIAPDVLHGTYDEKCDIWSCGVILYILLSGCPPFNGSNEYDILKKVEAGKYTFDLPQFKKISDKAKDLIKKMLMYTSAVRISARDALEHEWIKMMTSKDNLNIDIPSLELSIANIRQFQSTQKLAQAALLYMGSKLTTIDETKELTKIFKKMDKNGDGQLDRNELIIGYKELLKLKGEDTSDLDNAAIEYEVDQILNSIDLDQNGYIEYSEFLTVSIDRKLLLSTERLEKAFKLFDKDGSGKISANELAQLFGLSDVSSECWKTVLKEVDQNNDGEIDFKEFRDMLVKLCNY

CN(C)CCCOc1ccc(CNCc2cccc(Oc3ccc(Cl)cc3)c2)cc1
inactive: growth inhibition [1] 30% | inhibition [3] 0% | outcome [5] | outcome [6] | outcome [7] | outcome [8]
active: inhibition [2] 52% | growth inhibition [4] 100%

CNCCNCc1cccc(-c2cccc(-c3nc4ccc(C(F)(F)F)cc4[nH]3)c2)c1
active: growth inhibition [1] 97% | growth inhibition [4] 100%
inactive: inhibition [2] 22% | inhibition [3] -2% | outcome [5] | outcome [6] | outcome [7] | outcome [8]

Oc1cccc(Nc2nc(NCC3CCCO3)c3ccccc3n2)c1 (stereo not given)
active: growth inhibition [1] 87% | growth inhibition [4] 100%
inactive: inhibition [2] -9% | inhibition [3] -1% | outcome [5] | outcome [6] | outcome [7] | outcome [8]

N#CN1CC[C@@H](NS(=O)(=O)Cc2ccc(Cl)c(Cl)c2)C1
active: growth inhibition [1] 94% | growth inhibition [4] 94%
inactive: inhibition [2] 13% | inhibition [3] -3% | outcome [5] | outcome [6] | outcome [7] | outcome [8]

CCC(CSC1CCCCC1)N(C)CCN(C)C(CC)CSC1CCCCC1 (stereo not given)
inactive: inhibition [3] -4% | outcome [5] | outcome [6] | outcome [7] | outcome [8]
active: growth inhibition [1] 98% | inhibition [2] 84% | growth inhibition [4] 98%

CC1(C)N=C(N)N=C(N)N1c1ccc(Br)cc1
active: inhibition [2] 52% | growth inhibition [4] 94%
inactive: growth inhibition [1] 4% | inhibition [3] 0% | outcome [5] | outcome [6] | outcome [7] | outcome [8]

COc1cc(NC2=NS(=O)(=O)c3cc(Cl)ccc3N2C)cc(OC)c1OC
active: growth inhibition [1] 100% | growth inhibition [4] 101%
inactive: inhibition [2] -6% | inhibition [3] -2% | outcome [5] | outcome [6] | outcome [7] | outcome [8]

CCCC(C)c1ccc(N2C(N)=NC(N)=NC2(C)C)cc1 (stereo not given)
active: inhibition [2] 51% | growth inhibition [4] 90%
inactive: growth inhibition [1] 7% | inhibition [3] 2% | outcome [5] | outcome [6] | outcome [7] | outcome [8]

Cn1cc(C2CCN(CCCCNC(=O)c3ccc(-c4ccc(C(F)(F)F)cc4)c(CO)c3)CC2)c2ccccc21
inactive: growth inhibition [1] 16% | inhibition [3] -1% | outcome [5] | outcome [6] | outcome [7] | outcome [8]
active: inhibition [2] 67% | growth inhibition [4] 88%

O=C(CCc1cnc[nH]1)Nc1cccc(-c2cccc(-c3nc4ccccc4[nH]3)c2)c1
active: growth inhibition [4] 101%
inactive: growth inhibition [1] 25% | inhibition [2] 8% | inhibition [3] 3% | outcome [5] | outcome [6] | outcome [7] | outcome [8]

Cc1c(Cc2ccccc2Br)cnc2nc(N)nc(N)c12
inactive: inhibition [3] 0% | outcome [5] | outcome [6] | outcome [7] | outcome [8]
active: growth inhibition [1] 97% | inhibition [2] 67% | growth inhibition [4] 88%

CCN(CCCNc1nc(=S)[nH]c2cc(OC)c(OC)cc12)c1ccccc1
active: growth inhibition [4] 100%
inactive: growth inhibition [1] 23% | inhibition [2] 14% | inhibition [3] -2% | outcome [5] | outcome [6] | outcome [7] | outcome [8]

Cc1c2ccc(N(C)c3ccnc(Nc4ccc5c(c4)nc(NC(C)C)n5C)n3)cc2nn1C
active: growth inhibition [1] 100% | growth inhibition [4] 100%
inactive: inhibition [2] 2% | inhibition [3] -4% | outcome [5] | outcome [6] | outcome [7] | outcome [8]

CCCOc1ccc(CCNCCCCNCCc2ccc(OCCC)c3ccccc23)c2ccccc12
active: growth inhibition [1] 52% | inhibition [2] 100% | growth inhibition [4] 93%
inactive: inhibition [3] 7% | outcome [5] | outcome [6] | outcome [7] | outcome [8]

O=C(NCCc1ccc(Cl)c(Cl)c1)[C@@H]1CCCN1C(=O)c1ccc(O)c(-c2ccc(Cl)c(Cl)c2)c1
inactive: inhibition [2] -2% | inhibition [3] -2% | outcome [5] | outcome [6] | outcome [7] | outcome [8]
active: growth inhibition [1] 99% | growth inhibition [4] 99%

CC1(C)N=C(N)N=C(N)N1OCCCOc1ccc(N)cc1
active: growth inhibition [1] 95% | inhibition [2] 66% | growth inhibition [4] 96%
inactive: inhibition [3] 1% | outcome [5] | outcome [6] | outcome [7] | outcome [8]

O=C(Nc1cccc(-c2cccc(-c3nc4ccc(F)cc4[nH]3)c2)c1)Nc1ccc(F)c(F)c1F
active: growth inhibition [1] 100% | inhibition [2] 83% | growth inhibition [4] 100%
inactive: inhibition [3] 4% | outcome [5] | outcome [6] | outcome [7] | outcome [8]

O=C(Nc1ccc(Cl)cc1Cl)N[C@H]1CCN(CCCCCNC(=O)[C@@H]2C[C@H]2c2ccc(Cl)c(Cl)c2)C1
active: growth inhibition [4] 94%
inactive: growth inhibition [1] 0% | inhibition [2] 37% | inhibition [3] 2% | outcome [5] | outcome [6] | outcome [7] | outcome [8]

CCCCOc1ccc(CNCCCCCCNCc2ccc(OCCCC)c3ccccc23)c2ccccc12
inactive: growth inhibition [1] 49% | inhibition [3] 2% | outcome [5] | outcome [6] | outcome [7] | outcome [8]
active: inhibition [2] 100% | growth inhibition [4] 81%

COCCN(C(=O)Cc1cccs1)C(C(=O)NCc1ccc(OC)cc1)c1ccc(C(C)C)cc1 (stereo not given)
active: growth inhibition [1] 59% | growth inhibition [4] 96%
inactive: inhibition [2] -13% | inhibition [3] 4% | outcome [5] | outcome [6] | outcome [7] | outcome [8]
